# Compounds with a hit are over-represented: about 4.5% of the library has one in this group of screens.
# CSC inhib: cancer stem cell inhibition; cancer stem cell-like cells viability, luminescence; inhibition, % at 7.5 µM; 300,000 tested, 1.1% active; AID 2717; in the data active means inhibition above about 75%; inconclusive means no clear call, values can overlap the other calls; tested in HMLE shEcad cells
# 697 NFkB inh: lowers PMA/ionomycin-induced NF-kB signal in 697 B cells; 697 B-cell NF-kB luciferase reporter, 16 h; inhibition, % at 4 µM; 330,000 tested, 0.33% active; AID 435022; in the data active means inhibition above about 35%
# aSyn 5UTR inh: MLPCN primary screen, SNCA 5' untranslated region | 300,000 tested, 0.82% active | alpha-synuclein 5'UTR reporter, inhibitor activity | inhibition, % (tested at 7.5 µM); in the data active means inhibition above about 60%; inconclusive means no clear call, values can overlap the other calls;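 further: H4 neuroglioblastoma cells stably carrying SNCA 5'UTR luciferase fusion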
# Jurkat NFkB inh: inhibitors of the PMA/ionomycin-induced NF-kB reporter in Jurkat cells; PMA/ionomycin-induced NF-kB luciferase reporter, luminescence; inhibition, % at 4 µM; 330,000 tested, 0.53% active; in the data active means inhibition above about 50%
# Gli-Sufu block: blocks Gli-Sufu signaling in a luciferase reporter. Sufu-KO-LIGHT fibroblasts, Gli luciferase reporter luminescence. inhibition, % at 5 µM. 340,000 tested, 0.74% active;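 active means inhibition above about 55%, limit read from the data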
# Mdm2 MdmX PPI: human Mdm2/MdmX binding inhibition; O15151+Q00987; SaOS-2 split-luciferase Mdm2/MdmX complementation, luminescence; inhibition, % at 8 µM; 330,000 tested, 3% active;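 active means inhibition of at least 50% at 8 µM in the primary screen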
# Target sequence (O15151 whole entry, looked up): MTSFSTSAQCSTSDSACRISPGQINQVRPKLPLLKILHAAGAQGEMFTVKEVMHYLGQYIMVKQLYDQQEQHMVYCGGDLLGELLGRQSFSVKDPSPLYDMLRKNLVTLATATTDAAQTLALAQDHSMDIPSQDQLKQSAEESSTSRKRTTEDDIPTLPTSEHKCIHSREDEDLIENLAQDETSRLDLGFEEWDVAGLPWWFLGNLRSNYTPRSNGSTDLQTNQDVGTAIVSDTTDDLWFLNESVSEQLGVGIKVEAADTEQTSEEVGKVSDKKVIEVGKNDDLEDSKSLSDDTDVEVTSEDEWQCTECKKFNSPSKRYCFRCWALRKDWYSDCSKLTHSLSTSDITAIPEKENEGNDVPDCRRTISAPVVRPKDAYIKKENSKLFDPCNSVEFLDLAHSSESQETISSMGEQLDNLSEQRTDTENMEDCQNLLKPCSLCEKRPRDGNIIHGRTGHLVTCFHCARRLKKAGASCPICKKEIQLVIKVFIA
# Target sequence (Q00987 whole entry, looked up): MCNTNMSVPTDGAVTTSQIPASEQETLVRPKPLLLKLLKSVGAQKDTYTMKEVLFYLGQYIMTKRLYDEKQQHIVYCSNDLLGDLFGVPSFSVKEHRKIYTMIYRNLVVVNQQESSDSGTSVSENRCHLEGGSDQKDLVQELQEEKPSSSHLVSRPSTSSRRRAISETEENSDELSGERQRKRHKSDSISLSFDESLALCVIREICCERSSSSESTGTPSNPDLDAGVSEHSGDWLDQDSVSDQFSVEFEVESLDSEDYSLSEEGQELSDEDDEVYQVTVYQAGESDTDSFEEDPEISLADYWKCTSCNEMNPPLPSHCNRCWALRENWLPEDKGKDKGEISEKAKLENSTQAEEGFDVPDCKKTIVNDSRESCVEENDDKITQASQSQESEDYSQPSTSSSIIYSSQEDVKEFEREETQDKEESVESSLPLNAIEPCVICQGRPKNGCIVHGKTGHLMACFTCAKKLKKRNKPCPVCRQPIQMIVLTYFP
# Mdm2 MdmX conf: confirmation of human Mdm2/MdmX interaction inhibitors. shares compounds with Mdm2 MdmX PPI. Mdm2-MdmX binding, luminescent assay. inhibition, % at 8 µM. 10,000 tested, 55% active. AID 489028; in the data active means inhibition above about 40%
# FLuc counter: full-length luciferase inhibition in Mdm2/MdmX counter-screen; 6,200 tested, 77% active; shares compounds with Mdm2 MdmX PPI; inhibition, % at 8 µM; AID 504607; SaOS-2 full-length luciferase counterscreen, luminescence;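 active means mean inhibition at 8 µM reaching about 37%, which flags the compound as non-specific, limit read from the data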;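 further: p53-null SaOS-2 cells with luciferase driven by a doxycycline-inducible promoter; compound on cells about two nights before reading with doxycycline added after day one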
# Numbers stand for hits; . = inactive; ? = inconclusive; / = not tested or not shown.
SMILES,CSC inhib,697 NFkB inh,aSyn 5UTR inh,Jurkat NFkB inh,Gli-Sufu block,Mdm2 MdmX PPI,Mdm2 MdmX conf,FLuc counter
COc1cc(C=c2c3ccccc3n3c2cc(-c2ccccc2)[n+]3C)cc(OC)c1OC,/,/,/,/,.,/,/,/
COc1cccc(CNS(=O)(=O)c2ccc3c(c2)oc(=O)n3C)c1,.,.,.,.,.,.,/,/
Cc1c(CC(=O)NCCCC(=O)O)c(=O)oc2cc3oc4c(c3cc12)CCCC4,.,.,.,.,.,.,/,/
Oc1ccc(-c2nc3c4c(ncn3n2)-c2ccccc2CC42CCCC2)cc1,.,.,.,.,.,78,.,/
CCC(C)Oc1cc(-c2ccnc(Nc3cccc(Cl)c3)n2)ccn1 (centres undefined),.,.,.,.,.,95,73,.
Cc1ccc2nc3c(c(Nc4ccc5c(c4)OCCO5)c2c1)CCC3,.,.,.,.,.,56.1,.,/
CN=C1S/C(=C\c2cc(C)n(-c3ccccc3F)c2C)C(=O)N1C,.,.,.,.,.,56,.,100
CCn1nc(C)c(CN2CCC(C(=O)Nc3cccc(-c4cccc(F)c4)c3)CC2)c1C,.,.,.,.,.,53,.,/
COc1cc([N+](=O)[O-])ccc1NC(=O)CC1SC(=Nc2ccc(F)cc2)N(CCC2=CCCCC2)C1=O (centres undefined),?,.,.,.,.,76.9,85.3,64.8
COc1cc2[nH]c(=O)n(CCC(=O)N3CCN(c4cc(Cl)ccc4C)CC3)c(=O)c2cc1OC,.,.,.,.,.,75.3,.,/
O=c1[nH]c2ccc(Cl)cc2c(-c2ccccc2)c1SC(=S)N1CCCCC1,.,.,.,.,.,61,44,57
CCCc1cnc(NCCNCC(O)COc2ccc(Cl)c(Cl)c2)nc1 (centres undefined),.,.,.,.,.,56,.,/
O=C(N/N=C/c1cccc2ccccc12)c1n[nH]c2c1CCCC2,.,.,.,.,.,66,65,85
CCOC(=O)Cc1nnc2c(Nc3ccc(Cl)cc3)nc3nonc3n12,.,.,.,.,.,92,40,44
CN(C)CCCN(C(=O)c1ccc(S(=O)(=O)N2CCCC2)cc1)c1nc2ccc(Br)cc2s1,.,.,.,.,.,.,/,/
CCC12C(=O)C(CC)(C(c3ccccc3)=C1c1ccccc1)[C@@H]1C(=O)N(c3ccccc3)C(=O)C12 (some centres undefined),.,.,.,.,.,54,65,59
Cc1ccc(C)c(N2CCN(CCCNC(=O)Cn3cccc3C(=O)c3ccccc3C)CC2)c1,.,.,.,.,.,90,66,43
COc1ccc(Cl)cc1/C=C/c1ccc2cccc(O)c2n1,.,.,.,.,.,50.2,.,/
OC(CNCc1ccccc1Cl)C(F)(F)F (centres undefined),.,.,.,.,.,.,/,/
Cc1ccc(Sc2ccc(NC(=O)CCl)cc2)c(C)c1,.,.,.,.,.,65.7,.,/
O=C(Nc1cc(=O)[nH]c(=O)[nH]1)c1cccc(C(F)(F)F)c1,.,.,.,.,.,.,/,/
C#CCOC(=O)C(NC(=O)c1ccccc1)=C1CCCCC1,.,.,.,.,.,.,/,/
COc1cc(NC(=O)c2cc3cccc(OC)c3o2)cc(C(=O)Nc2cccc(C(F)(F)F)c2)c1,.,.,.,.,.,58.9,56.3,41.0
O=C(Nc1cccc(C(F)(F)F)c1)N(Cc1ccc(Cl)cc1)CC(O)C(F)(F)F (centres undefined),.,.,.,.,.,67,.,/
CCc1cc2c(N=Nc3c(O)[nH]c4ccccc34)ncnc2s1,/,.,.,.,.,.,/,/
SMILES,CSC inhib,697 NFkB inh,aSyn 5UTR inh,Jurkat NFkB inh,Gli-Sufu block,Mdm2 MdmX PPI,Mdm2 MdmX conf,FLuc counter
CC1(C)Cc2c(c(N3CCOCC3)nc3snc(N)c23)CO1,.,.,.,.,.,82.9,.,/
CSc1ccc(/C=N\NC(=O)CNc2ccc(C)cc2)cc1,.,.,.,.,.,.,/,/
CCN(CC)C1CCN(C(=O)c2ccc(OC3CCN(CCc4ccccc4)CC3)cc2)C1 (centres undefined),.,.,.,.,.,56,44,74
COc1ccc2c(c1)O[C@H](c1ccc3c(c1)OCO3)[C@@H](O)C2=O,.,.,.,.,.,50,.,/
CCC/C(C#Cc1ccc(N(C)C)cc1)=C1/c2ccccc2C(=O)N1c1ccccc1,.,.,/,.,.,50.6,.,/
O=C(CCl)Nc1cccc(S(=O)(=O)N2CCCCCC2)c1,.,.,.,.,.,98,44,.
CCOc1ccc(-n2cc(-c3ccccc3)c3c(N4CCOCC4)ncnc32)cc1,104,.,.,.,.,74,65,83
C=CCn1c(SCc2nc3ccccc3c(=O)[nH]2)nc2sc3c(c2c1=O)CCCC3,.,.,.,.,.,84.7,.,/
CCN1CCN(Cc2ccc(NC(=O)c3ccc(C)c(/C=C/c4cnc(Nc5cc(N6CCNCC6)nc(C)n5)cn4)c3)cc2C(F)(F)F)CC1,.,.,110.2,.,.,87.7,55.4,36.8
C=C(C(=O)c1ccccc1)C(c1ccccc1)C(C)C(=O)c1ccccc1 (centres undefined),110.8,.,.,.,.,92.1,62.5,44.0
COc1ccccc1N1CCN(Cc2cnc3ccc(Cl)cn23)CC1,/,.,.,.,.,.,/,/
O=C(CN(c1ccc(F)cc1)S(=O)(=O)c1ccc2c(c1)OCCO2)NCc1ccccn1,.,.,.,.,.,.,/,/
Cc1ccc(Nc2nc(-c3ccc(S(=O)(=O)N4CCOCC4)cc3)cs2)cc1Cl,.,.,.,.,.,63,.,/
O=C(NC1CCCc2c1cnn2-c1cc(F)cc(F)c1)c1ccccn1 (centres undefined),.,.,.,.,.,.,/,/
Cc1cc(C(=O)COC(=O)c2ccccc2Br)c(C)n1CC1CCCO1 (centres undefined),.,.,.,.,76,91,93,39
CCOc1ccc(CNC(=O)Cn2c(=O)c3cccn3c3ccccc32)cc1,.,.,.,.,.,55.3,.,/
C#CCOCCOCCOCCNc1nc(N2CCN(C(=O)CCCCCCCCCCNC(=O)[C@H]([C@@H](C)CC)n3cc(CCCCCN)nn3)CC2)nc(N2CCN(C(=O)CCCCCCCCCCNC(=O)[C@H]([C@@H](C)CC)n3cc(CCCCN=C(N)N)nn3)CC2)n1,.,.,/,.,/,.,/,/
CCN(CC)c1nc(C#N)cc(-c2ccc(OC)cc2)n1,.,.,.,.,.,54,65,47
Cc1ccc(-c2nn3c(C)nnc3s2)cc1NC(=O)c1ccc(-c2ccc(Cl)cc2Cl)o1,.,.,/,.,.,79.6,.,/
CCOc1ccccc1N1CCN(C(=O)/C=C/c2cccc([N+](=O)[O-])c2)CC1,.,.,.,.,.,.,/,/

# High-throughput results from PubChem.
